Our source for the AC50 and outcome values is PubChem BioAssay (EPA / NIEHS).

The target in assay [1] is Paired box protein Pax-6 (Homo sapiens) (UniProt P26367). Description: ATG_Pax6_CIS: Attagene CIS-FACTORIAL HepG2 Assay for human Paired Box 6 (PAX6) (AID 2282956). As to conditions: HepG2 CIS-FACTORIAL PAX6 reporter transcription, RNA readout; actives raise or lower the signal. The procedure, abridged: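 Transient MRTU transfection of HepG2 → compound exposure 24 h → TriZol RNA, oligo(dT) RT → PCR, 6-FAM primer extension, HpaI cut → capillary electrophoresis; activity fitted both directions against DMSO.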

Assay [2] is described as follows: ATG_PXRE_CIS: Attagene CIS-FACTORIAL HepG2 Assay for human Pregnane X Receptor Element (PXRE) (AID 2282957). As to conditions: HepG2 Attagene CIS-FACTORIAL PXRE reporter, mRNA; actives raise or lower the signal. Summed up:
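Transiently transfected HepG2 cells were dosed and incubated for 24 h. RNA was then isolated, DNase-treated, reverse-transcribed and reporter sequences amplified. Labeled, HpaI-digested fragments were quantified by capillary electrophoresis against DMSO.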

Assay [3] can be described thus: ATG_Sox_CIS: Attagene CIS-FACTORIAL HepG2 Assay for human SRY-box transcription factor (SOX) (AID 2282960). As to conditions: HepG2 Attagene cis-factorial SOX reporter, mRNA; actives raise or lower the signal. Summed up:
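HepG2, cis reporter units, 24 h exposure. Reporter mRNA: RT-PCR → FAM labelling → HpaI → CE fluorescence. Bidirectional fit vs DMSO.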

In assay [4] the target is Transcription factor Sp1 (Homo sapiens) (UniProt P08047). Briefly: ATG_Sp1_CIS: Attagene CIS-FACTORIAL HepG2 Assay for human Specificity Protein 1 (Sp1) (AID 2282961). As to conditions: HepG2 Sp1 cis-reporter transcription, actives raise or lower the signal. The procedure, abridged: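 Liver-derived HepG2 cells, cis-element reporter library, 24 h treatment; RNA isolated, cDNA amplified with reporter-specific primers, FAM-labeled fragments sized on capillary analyzer. DMSO baseline, bidirectional curve fit.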

Assay [5] is described as follows: ATG_SREBP_CIS: Attagene CIS-FACTORIAL HepG2 Assay for human Sterol Regulatory Element Binding (SREBP) (AID 2282962). As to conditions: HepG2 Attagene cis-factorial SREBP reporter, mRNA; actives raise or lower the signal. Summed up: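 Transfected HepG2 (cis-regulated reporter library, endogenous TFs) → compound 24 h → total RNA → oligo(dT) RT → reporter-specific PCR → FAM primer extension, HpaI cut → CE fluorescence. Fit bidirectional vs DMSO.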

In assay [6] the target is Signal transducer and activator of transcription 3 (Homo sapiens) (UniProt P40763). Description: ATG_STAT3_CIS: Attagene CIS-FACTORIAL HepG2 Assay for human Signal Transducer and Activator of Transcription 3 (STAT3) (AID 2282963). As to conditions: HepG2, Attagene cis-factorial STAT3 reporter transcription; actives raise or lower the signal. Summed up: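 HepG2 cells transiently transfected with cis-element-driven multiple reporter transcription units; after 24 h chemical exposure, reporter mRNA measured by RT-PCR, 6-FAM primer-extension labelling, HpaI digestion and capillary electrophoresis. Bidirectional fitting versus DMSO baseline.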

Assay [7] can be described thus: ATG_TA_CIS: Attagene CIS-FACTORIAL HepG2 Assay for human TA Basal Promoter (AID 2282964). As to conditions: HepG2 Attagene CIS-factorial TA basal promoter reporter; actives raise or lower the signal. Summed up:
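HepG2 cells transiently transfected with multiple reporter units under cis promoter elements, reporting endogenous transcription factor activity; this endpoint tracks the TA basal promoter as background control. Reporter mRNA after 24 h dosing measured by RT-PCR/capillary electrophoresis; bidirectional fits versus DMSO.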

Assay [8] can be described thus: ATG_TCF_b_cat_CIS: Attagene CIS-FACTORIAL HepG2 Assay for human T-Cell-Factor with beta-catenin (TCF/b-cat) (AID 2282965). As to conditions: HepG2 TCF/beta-catenin cis-reporter transcription, actives raise or lower the signal. Summed up: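 In this cis-format system, transfected HepG2 cells report endogenous transcription factor activity. Readout after 24 h exposure is reporter transcript abundance from RT-PCR and capillary electrophoresis, analysed for gain or loss of signal versus DMSO.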

Assay [9] in a line: ATG_TAL_CIS: Attagene CIS-FACTORIAL HepG2 Assay for human TAL Basal Promoter (AID 2282966).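 Also: background control endpoint measuring basal TAL promoter reporter mRNA not a specific factor.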 As to conditions: HepG2 Attagene cis-factorial TAL promoter reporter; actives raise or lower the signal. Summed up: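 Readout: reporter mRNA, fluorescence by CE. System: HepG2, transient multi-reporter transfection, endogenous TF activity. Exposure: 24 h. Analysis: bidirectional, DMSO-normalized; background control.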

The nature of assay [10]: ATG_TGFb_CIS: Attagene CIS-FACTORIAL HepG2 Assay for human Transforming Growth Factor (TGF) (AID 2282967). As to conditions: HepG2 Attagene CIS TGFb reporter, mRNA transcription; actives raise or lower the signal. The procedure, abridged: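 HepG2 cells transiently transfected with cis-promoter-driven multiple reporter units measure endogenous TF activity; reporter mRNA quantified at 24 h by RT-PCR, FAM labeling, HpaI digestion and capillary electrophoresis. Bidirectional fit vs DMSO.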

Assay [11] in a line: ATG_VDRE_CIS: Attagene CIS-FACTORIAL HepG2 Assay for human Vitamin D Receptor Element (VDRE) (AID 2282968). As to conditions: HepG2 VDRE cis-reporter transcription, actives raise or lower the signal. The procedure, abridged:
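HepG2 cells transiently transfected with cis-element reporter units, dosed 24 h; reporter mRNA measured by RT-PCR, 6-FAM labeling, HpaI digestion and capillary electrophoresis. Activity fitted bidirectionally against DMSO baseline.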

The target in assay [12] is Nuclear receptor subfamily 1 group I member 3 (Homo sapiens) (UniProt Q14994). Briefly: ATG_CAR_TRANS: Attagene TRANS-FACTORIAL HepG2 Assay for human Constitutive Androstane Receptor (CAR) (AID 2282969; active = hit-call score of the fitted dose curve at least 0.9, where 1 is the maximum;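 also: activators raise reporter mRNA above DMSO so AC50 marks induction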). As to conditions: HepG2 Attagene TRANS-FACTORIAL CAR reporter. Summed up: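 HepG2 cells transiently transfected with multiplexed GAL4-UAS reporter units expressing chimeric NR-Gal4 proteins; compound exposure 24 h. Reporter mRNA measured by RT-PCR, 6-FAM labelling, HpaI digestion and capillary electrophoresis; gain-of-signal fitted against DMSO baseline.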

In assay [13] the target is Estrogen receptor (Homo sapiens) (UniProt P03372). Briefly: ATG_ERa_TRANS: Attagene TRANS-FACTORIAL HepG2 Assay for human Estrogen Receptor alpha (ERa) (AID 2282970; active = hit-call score of the fitted dose curve at least 0.9, where 1 is the maximum). As to conditions: HepG2 Attagene TRANS ERa GAL4 reporter, mRNA. The procedure, abridged:
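Transactivation via ERa-Gal4 chimera in HepG2; 24 hour incubation; reporter mRNA detected by fluorescence RT-PCR and capillary electrophoresis.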

Assay [14] addresses X-box-binding protein 1 (Homo sapiens) (UniProt P17861). Briefly: ATG_Xbp1_CIS: Attagene CIS-FACTORIAL HepG2 Assay for human X-box Binding Protein 1 (XBP1) (AID 2282972). As to conditions: HepG2 XBP1 cis-element reporter, Attagene multiplex; actives raise or lower the signal. The procedure, abridged:
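HepG2, transient MRTU transfection (cis-promoter driven), 24 h compound exposure. Total RNA → oligo(dT) RT → PCR → 6-FAM labeling → HpaI cut → CE. Bidirectional fit vs DMSO.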

A short description of assay [15]: ATG_RORE_CIS: Attagene CIS-FACTORIAL HepG2 Assay for human RAR-related Orphan Receptor Element (RORE) (AID 2282959). As to conditions: HepG2 Attagene cis-factorial RORE reporter, mRNA; actives raise or lower the signal. The procedure, abridged:
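A 24-hour exposure of transfected HepG2 hepatoma cells precedes RNA isolation and reporter RT-PCR. Labeled products are digested with HpaI and resolved by capillary electrophoresis, with gain or loss of signal scored relative to DMSO.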

Assay [16] is described as follows: ATG_PPRE_CIS: Attagene CIS-FACTORIAL HepG2 Assay for human Peroxisome Proliferator-activated Response Element (PPRE) (AID 2282958). As to conditions: HepG2 PPRE cis-element reporter, Attagene transcription factor profiling; actives raise or lower the signal. The procedure, abridged: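 PPRE activity in HepG2: transient cis-reporter transfection, 24 h compound incubation, reporter mRNA by RT-PCR and CE fluorescence; gain/loss fitted against DMSO.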

A short description of assay [17]: ATG_M_19_TRANS: Attagene TRANS-FACTORIAL HepG2 Assay for M19 Transcription Factor (Internal Marker) (AID 2282974; active = hit-call score of the fitted dose curve at least 0.9, where 1 is the maximum). As to conditions: HepG2 Attagene TRANS-FACTORIAL M19 internal marker reporter. Summed up: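 Transfected HepG2 (GAL4-UAS MRTUs), 24 h compound, TriZol RNA, DNase-treated RT, reporter PCR, FAM label, HpaI digest, CE fluorescence; gain vs DMSO.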

Molecules are shown by their SMILES. Several values for one entry are separate records, joined by “and”; a condition that tells them apart may be missing. Equal entries are not always repeated. Records with an inconclusive call do not appear. More than one record can exist for a structure, and the calls need not agree. Activity calls are given as the source filed them. The calls were made as follows, unless noted: active = hit-call score of the fitted dose curve at least 0.9, where 1 is the maximum; inactive = score below 0.9.

X-box-binding protein 1 (Homo sapiens), sequence (P17861 whole entry, looked up): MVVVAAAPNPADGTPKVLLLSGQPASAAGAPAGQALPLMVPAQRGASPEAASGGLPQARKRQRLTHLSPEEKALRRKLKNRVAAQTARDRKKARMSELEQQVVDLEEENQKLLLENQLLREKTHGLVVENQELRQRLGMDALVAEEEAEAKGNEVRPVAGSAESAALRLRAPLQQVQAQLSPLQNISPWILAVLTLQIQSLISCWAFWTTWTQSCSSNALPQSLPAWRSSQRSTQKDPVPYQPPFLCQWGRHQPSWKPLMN
Transcription factor Sp1 (Homo sapiens), sequence (P08047 whole entry, looked up, the tested form may be a part): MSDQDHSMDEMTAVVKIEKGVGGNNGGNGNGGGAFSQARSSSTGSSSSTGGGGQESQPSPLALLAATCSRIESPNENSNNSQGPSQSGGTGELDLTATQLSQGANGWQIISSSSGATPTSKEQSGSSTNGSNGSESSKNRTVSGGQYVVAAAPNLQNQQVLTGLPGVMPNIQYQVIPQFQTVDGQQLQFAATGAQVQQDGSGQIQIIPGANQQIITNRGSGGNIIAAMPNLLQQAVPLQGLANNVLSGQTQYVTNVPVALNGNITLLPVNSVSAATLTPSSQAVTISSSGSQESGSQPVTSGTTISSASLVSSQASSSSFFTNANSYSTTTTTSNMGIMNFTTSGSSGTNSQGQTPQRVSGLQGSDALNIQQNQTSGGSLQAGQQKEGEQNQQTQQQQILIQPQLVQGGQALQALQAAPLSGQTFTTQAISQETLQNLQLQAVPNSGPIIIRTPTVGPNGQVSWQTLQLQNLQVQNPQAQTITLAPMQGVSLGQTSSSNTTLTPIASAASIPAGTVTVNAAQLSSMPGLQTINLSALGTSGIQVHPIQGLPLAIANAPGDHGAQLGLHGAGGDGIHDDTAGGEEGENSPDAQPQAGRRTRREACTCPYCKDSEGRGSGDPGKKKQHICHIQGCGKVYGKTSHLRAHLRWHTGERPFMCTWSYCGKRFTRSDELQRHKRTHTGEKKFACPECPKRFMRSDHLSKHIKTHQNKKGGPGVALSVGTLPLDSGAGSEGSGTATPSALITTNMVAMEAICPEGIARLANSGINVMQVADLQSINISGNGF
Paired box protein Pax-6 (Homo sapiens), sequence (P26367 whole entry, looked up): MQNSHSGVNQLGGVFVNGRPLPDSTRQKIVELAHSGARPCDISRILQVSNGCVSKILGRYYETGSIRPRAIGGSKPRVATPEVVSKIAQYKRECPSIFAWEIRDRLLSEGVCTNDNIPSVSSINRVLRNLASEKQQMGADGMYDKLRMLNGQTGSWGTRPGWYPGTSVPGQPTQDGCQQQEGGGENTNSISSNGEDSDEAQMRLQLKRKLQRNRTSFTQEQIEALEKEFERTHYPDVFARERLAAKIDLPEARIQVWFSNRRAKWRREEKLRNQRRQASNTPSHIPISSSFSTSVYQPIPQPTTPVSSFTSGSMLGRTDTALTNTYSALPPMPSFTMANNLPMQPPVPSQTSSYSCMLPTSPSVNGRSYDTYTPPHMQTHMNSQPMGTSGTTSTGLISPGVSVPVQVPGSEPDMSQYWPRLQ
Estrogen receptor (Homo sapiens), sequence (P03372 whole entry, looked up, the tested form may be a part): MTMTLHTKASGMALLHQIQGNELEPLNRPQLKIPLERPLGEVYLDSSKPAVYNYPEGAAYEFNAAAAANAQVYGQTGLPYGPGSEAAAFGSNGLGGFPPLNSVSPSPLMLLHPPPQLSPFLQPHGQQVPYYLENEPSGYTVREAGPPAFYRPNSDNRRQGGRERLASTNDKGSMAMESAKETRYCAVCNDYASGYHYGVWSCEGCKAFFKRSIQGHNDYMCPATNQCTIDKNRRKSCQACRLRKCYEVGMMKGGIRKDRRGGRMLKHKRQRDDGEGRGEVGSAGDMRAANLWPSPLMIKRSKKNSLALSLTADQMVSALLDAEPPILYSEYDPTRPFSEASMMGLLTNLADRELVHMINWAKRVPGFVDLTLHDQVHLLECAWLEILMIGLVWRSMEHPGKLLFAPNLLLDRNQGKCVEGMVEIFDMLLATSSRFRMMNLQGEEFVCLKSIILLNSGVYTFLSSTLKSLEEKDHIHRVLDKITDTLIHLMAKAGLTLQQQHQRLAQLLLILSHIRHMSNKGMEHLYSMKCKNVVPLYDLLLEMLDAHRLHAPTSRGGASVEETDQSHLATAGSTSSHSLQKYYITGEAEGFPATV
Nuclear receptor subfamily 1 group I member 3 (Homo sapiens), sequence (Q14994 whole entry, looked up, the tested form may be a part): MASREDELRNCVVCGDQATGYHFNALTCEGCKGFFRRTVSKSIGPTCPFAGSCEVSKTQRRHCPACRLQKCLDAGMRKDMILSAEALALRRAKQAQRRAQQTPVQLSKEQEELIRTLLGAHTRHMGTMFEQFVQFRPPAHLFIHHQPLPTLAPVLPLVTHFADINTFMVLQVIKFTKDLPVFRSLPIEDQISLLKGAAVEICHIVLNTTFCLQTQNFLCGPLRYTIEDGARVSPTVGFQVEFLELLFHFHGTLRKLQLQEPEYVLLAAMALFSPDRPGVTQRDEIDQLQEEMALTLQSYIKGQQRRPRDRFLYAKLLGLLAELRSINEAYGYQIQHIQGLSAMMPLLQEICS
Signal transducer and activator of transcription 3 (Homo sapiens), sequence (P40763 whole entry, looked up): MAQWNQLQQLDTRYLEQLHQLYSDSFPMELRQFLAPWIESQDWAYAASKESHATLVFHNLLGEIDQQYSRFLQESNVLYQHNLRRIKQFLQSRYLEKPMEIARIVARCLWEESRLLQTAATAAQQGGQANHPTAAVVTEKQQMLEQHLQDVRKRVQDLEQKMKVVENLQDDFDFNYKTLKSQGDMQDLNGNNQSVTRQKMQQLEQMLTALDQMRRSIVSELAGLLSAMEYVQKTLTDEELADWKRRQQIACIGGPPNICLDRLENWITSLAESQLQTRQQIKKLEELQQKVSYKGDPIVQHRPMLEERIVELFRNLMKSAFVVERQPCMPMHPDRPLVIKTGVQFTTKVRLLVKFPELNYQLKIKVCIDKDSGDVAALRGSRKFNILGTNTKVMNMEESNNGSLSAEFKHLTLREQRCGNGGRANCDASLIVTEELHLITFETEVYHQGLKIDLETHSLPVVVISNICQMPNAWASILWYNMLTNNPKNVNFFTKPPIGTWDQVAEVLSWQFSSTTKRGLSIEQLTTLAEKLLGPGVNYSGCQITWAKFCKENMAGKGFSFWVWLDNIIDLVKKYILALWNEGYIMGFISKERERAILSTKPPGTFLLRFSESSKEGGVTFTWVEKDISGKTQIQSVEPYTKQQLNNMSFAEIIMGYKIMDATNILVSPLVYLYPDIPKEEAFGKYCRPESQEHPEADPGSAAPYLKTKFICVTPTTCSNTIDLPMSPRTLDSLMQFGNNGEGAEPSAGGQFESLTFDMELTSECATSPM

Consider `COc1ccc(O)c(C(C)(C)C)c1`, for which the AC50 was 146 µM (active) in assay [1]; 8.2 µM (active) in assay [2]; 184 µM (active) in [4]; 162 µM (active) in assay [8]; 58.7 µM (active) in assay [11]; 31.5 µM (active) in assay [13]. Further, in assay [14], the AC50 was 100 µM (active). Besides, the result in assay [3], in assay [5], in assay [6], in assay [7], in assay [9] and in [10] was inactive. Besides, the compound was called inactive in assay [12].
On to `Oc1c(Cl)c(Cl)c(Cl)c(Cl)c1Cl`, for which the concentration at half-maximal activity (AC50) in assay [1] is 50 µM (active) and 14 µM (active) and 34 µM (active); in assay [2], 13.6 µM (active) and 12.2 µM (active) and 5.75 µM (active); in assay [15] it was 24.1 µM (active) and 5.68 µM (active) and 4.77 µM (active); in [3], 23.5 µM (active) and 31.3 µM (active); in assay [4], 20.7 µM (active) and 27.9 µM (active) and 166 µM (active); in assay [5], 50 µM (active) and 83.2 µM (active). In addition, the AC50 was 17.1 µM (active) in assay [7]; 11.8 µM (active) in assay [8]; 26.4 µM (active) in [9]; 13.2 µM (active) in [10]; 25.5 µM (active) and 8.06 µM (active) and 8.47 µM (active) in assay [11]; 29.5 µM (active) and 19 µM (active) and 74.2 µM (active) in [14]. Further, the result in assay [3], in assay [5], in assay [6], in assay [7], in assay [8] and in assay [9] was inactive. In addition, the compound was called inactive in assay [10], in [12] and in [13].
With `O=C(NC(=O)c1cc(F)c(F)cc1Cl)Nc1cc(F)ccc1N1CCC(C(=O)O)CC1`, the compound was classed as inactive in [1], in [16], in assay [15], in [3], in assay [4] and in assay [6]. Also, the compound was called inactive in [7], in assay [8], in assay [9], in assay [10], in [11] and in assay [14]. For the same compound, the call in assay [17] was inactive. The AC50 in assay [2] and in assay [5] was 4.65 µM (active) each time.
With `Cc1cc(O)ccc1Cl`, the result in assay [1], in assay [2], in assay [16], in [15], in assay [3] and in assay [4] was inactive. Moreover, the result in [5], in assay [6], in assay [7], in [8], in assay [9] and in assay [10] was inactive. Besides, the call in assay [11], in [14] and in [17] was inactive. In addition, the concentration at half-maximal activity (AC50) in [13] was 40.4 µM (active).
Regarding `O=S(=O)(O)C(F)(F)C(F)(F)C(F)(F)C(F)(F)F`, the outcome in assay [1], in [2], in assay [16], in assay [15], in assay [3] and in assay [4] was inactive. The compound was called inactive in assay [5], in assay [6], in assay [7], in assay [8], in assay [9] and in assay [10]. Also, the compound was called inactive in [11], in [14] and in [17].

The term AC50 denotes the midpoint of the concentration-response curve, whichever way the signal moves.
